About 79,000 compounds went through this panel and 15% of them were active in at least one assay; those are over-represented in the sample as a whole. A number with no mark means an inactive call. Activity calls are given as the source filed them. Cut-off read from the data, not from the text of the source: active = growth inhibition above about 70%; inactive = the rest. *1 amine or outer side, *2 acyl side, *3 side chain or, on linkers, in order; H or OH if unused. Where a SMILES comes first, the peptide text is derived from it. [ ]: non-standard residue; d: D form. X12 = NC(N)=NCC(O)CC(N[*:1])C(=O)[*:2]; Orn = NCCC[CH](N)C(=O)O
Tests used:
[1] = NCI Yeast Anticancer Drug Screen. Data for the rad50 strain (AID 155);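 note: 0% = growth of vehicle-only cultures of the same strain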; details: S. cerevisiae rad50 strain growth inhibition; at 50.0 µM; hits give high values
Procedure, shortened: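 Cells are treated with compound, grown, and their growth is then scored against vehicle-only cultures of the same repair-deficient yeast strain.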

[2] = NCI Yeast Anticancer Drug Screen. Data for the mec2-1 strain (AID 157); details: S. cerevisiae mec2-1 strain, at 50.0 µM, hits give high values
Procedure, shortened: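 Compounds were applied to mec2-1 yeast cells. Their growth was then compared with that of vehicle-treated cultures to give growth inhibition.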

[3] = NCI Yeast Anticancer Drug Screen. Data for the sgs1 mgt1 strain (AID 161);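 note: 0% = growth of cultures given vehicle only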; details: S. cerevisiae sgs1 mgt1 strain, at 50.0 µM, hits give high values
Procedure, shortened: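 Growth of a repair-deficient yeast mutant was monitored after compound treatment and expressed as inhibition relative to vehicle-treated cultures.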

[4] = NCI Yeast Anticancer Drug Screen. Data for the cln2 rad14 strain (AID 165);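 note: 0% = growth equal to vehicle treated cultures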; details: S. cerevisiae cln2 rad14 strain, at 50.0 µM, hits give high values
Procedure, shortened: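 Strain: cln2 rad14 yeast, altered in cell cycle control and DNA damage repair. Read-out: growth inhibition vs vehicle.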

[5] = NCI Yeast Anticancer Drug Screen. Data for the bub3 strain (AID 167); details: S. cerevisiae bub3 mutant strain, at 50.0 µM, hits give high values
Procedure, shortened: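 Part of a panel of yeast mutants defective in DNA damage repair or cell cycle regulation. Each strain is grown with compound, and inhibition is calculated relative to solvent-treated cultures.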

[6] = NCI Yeast Anticancer Drug Screen. Data for the mlh1 rad18 strain (AID 175); details: S. cerevisiae mlh1 rad18 strain growth inhibition; at 50.0 µM; hits give high values
Procedure, shortened: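 A repair-deficient yeast strain is exposed to test compound, and growth is scored relative to vehicle-treated controls.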

CCOC(=O)NCC(=O)NCC(=O)NCC(N)=O
growth inhibition [1]: -14.2%
growth inhibition [2]: -19.2%
growth inhibition [3]: -12.9%
growth inhibition [4]: -9.65%
growth inhibition [5]: -25.1%
growth inhibition [6]: 7.95%

Cc1ccc2c(c1)C(=O)C1(C2)Cc2ccc(C)cc2C1=O
growth inhibition [1]: -53%
growth inhibition [2]: -45.9%
growth inhibition [3]: 4.05%
growth inhibition [4]: -3.45%
growth inhibition [5]: 5.45%
growth inhibition [6]: -24.9%

C=C1C(C)C2C(Cc3ccccc3)NC(=O)C23OC(=O)/C=C\CC(=O)CCC(C)C/C=C/C3C1O (stereo unspecified)
growth inhibition [1]: 91.4% (active)
growth inhibition [2]: 93.2% (active)
growth inhibition [3]: 93% (active)
growth inhibition [4]: 90.8% (active)
growth inhibition [5]: 90.8% (active)
growth inhibition [6]: 91.2% (active)

CC(C)C(C(=O)O)N(C)C(=O)c1cnc2ccccc2n1 (stereo unspecified)
growth inhibition [1]: 9.1%
growth inhibition [2]: -1.2%
growth inhibition [3]: -0.6%
growth inhibition [4]: 22.9%
growth inhibition [5]: 17.6%
growth inhibition [6]: -6.2%

c1ccc(Cc2c[nH]c3ccccc23)cc1
growth inhibition [1]: 9.45%
growth inhibition [2]: -0.05%
growth inhibition [3]: 9.4%
growth inhibition [4]: -9.6%
growth inhibition [5]: -1.85%
growth inhibition [6]: 14.9%

CS(=O)(=O)NCCBr
growth inhibition [1]: -10.4%
growth inhibition [2]: -3.5%
growth inhibition [3]: 5.9%
growth inhibition [4]: -22.4%
growth inhibition [5]: -32%
growth inhibition [6]: -10.9%

Cn1nc(-c2ccccc2)c([N+](=O)[O-])c1NCc1ccccc1
growth inhibition [1]: -0.8%
growth inhibition [2]: -1.95%
growth inhibition [3]: -4.4%
growth inhibition [4]: -29.1%
growth inhibition [5]: 6.4%
growth inhibition [6]: 1.15%

COC(=O)CCCCCCCCC(C)C(C)=O (stereo unspecified)
growth inhibition [1]: -34.8%
growth inhibition [2]: -29.8%
growth inhibition [3]: -16.4%
growth inhibition [4]: -12.5%
growth inhibition [5]: -45.3%
growth inhibition [6]: -32.5%

CN(C)Cc1cn(C[Si](C)(C)C)c2ccccc12
growth inhibition [1]: 18.6%
growth inhibition [2]: -3.25%
growth inhibition [3]: 7.7%
growth inhibition [4]: 0.35%
growth inhibition [5]: 3.75%
growth inhibition [6]: 13.2%

CCCCCCCCCC1CC(=O)OC23CCCC(=O)C12O3 (stereo unspecified)
growth inhibition [1]: -10.8%
growth inhibition [2]: -32%
growth inhibition [3]: 9.2%
growth inhibition [4]: 15.8%
growth inhibition [5]: -8%
growth inhibition [6]: -17.6%

CCC(O)(c1ccccc1)C(O)c1ccccc1 (stereo unspecified)
growth inhibition [1]: -2.35%
growth inhibition [2]: 8.9%
growth inhibition [3]: -4.4%
growth inhibition [4]: 3.8%
growth inhibition [5]: 4.95%
growth inhibition [6]: -15.8%

ClSC(c1ccccc1)(c1ccccc1)c1ccccc1
growth inhibition [1]: 20.2%
growth inhibition [2]: 8.9%
growth inhibition [3]: 57.6%
growth inhibition [4]: 10.6%
growth inhibition [5]: -30.9%
growth inhibition [6]: 33.4%

CCOC(=O)c1ccc(NCCCNc2ccc(C(=O)OCC)cc2)cc1
growth inhibition [1]: -8.05%
growth inhibition [2]: 13.8%
growth inhibition [3]: 1.45%
growth inhibition [4]: 0.35%
growth inhibition [5]: 4.7%
growth inhibition [6]: 9.5%

c1ccc2c(c1)cc1n2CC2CN=NC12 (stereo unspecified)
growth inhibition [1]: -5.85%
growth inhibition [2]: 14.4%
growth inhibition [3]: -27.4%
growth inhibition [4]: 12.3%
growth inhibition [5]: -5.55%
growth inhibition [6]: 10.1%

CCCC1OCC=CCO1
growth inhibition [1]: 3.75%
growth inhibition [2]: -23.6%
growth inhibition [3]: -21.1%
growth inhibition [4]: -1.45%
growth inhibition [5]: -33.5%
growth inhibition [6]: 20.4%

CCCc1cc(C(=O)N/N=C/c2ccc([N+](=O)[O-])cc2)c2ccccc2n1
growth inhibition [1]: -28.3%
growth inhibition [2]: -3.2%
growth inhibition [3]: 0.1%
growth inhibition [4]: -40.5%
growth inhibition [5]: 9.5%
growth inhibition [6]: -2.8%

O=C(O)c1ccc(C(=O)O)c(C(=O)O)c1.[NH-]C1CCCCC1[NH-].[Pd+2]
growth inhibition [1]: 11.1%
growth inhibition [2]: 5.2%
growth inhibition [3]: 7.9%
growth inhibition [4]: 10.6%
growth inhibition [5]: 3.95%
growth inhibition [6]: 9.65%

CC(O)(c1ccncc1)c1cc2ccccc2n1S(=O)(=O)c1ccccc1 (stereo unspecified)
growth inhibition [1]: 2.2%
growth inhibition [2]: 2.65%
growth inhibition [3]: 14.8%
growth inhibition [4]: -20.1%
growth inhibition [5]: 1.95%
growth inhibition [6]: 6.15%

O=C(O)CN1C(=O)c2ccc([N+](=O)[O-])cc2C1=O
growth inhibition [1]: -3.65%
growth inhibition [2]: -0.2%
growth inhibition [3]: 2.3%
growth inhibition [4]: -8.2%
growth inhibition [5]: -16.5%
growth inhibition [6]: 4.25%

Cc1ccc(N=NC2Sc3nc4ccccc4n3C2=O)cc1 (stereo unspecified)
growth inhibition [1]: -7.1%
growth inhibition [2]: 9.75%
growth inhibition [3]: -0.7%
growth inhibition [4]: -35.5%
growth inhibition [5]: 16.3%
growth inhibition [6]: 13.2%

C=CCN1C(=O)NC(=O)C1c1ccsc1 (stereo unspecified)
growth inhibition [1]: -14.7%
growth inhibition [2]: -0.25%
growth inhibition [3]: -22.2%
growth inhibition [4]: -34.2%
growth inhibition [5]: -1.45%
growth inhibition [6]: 2.6%

c1ccc(-c2nc3ccccc3nc2-c2ccc(-c3ccc(-c4nc5ccccc5nc4-c4ccccc4)cc3)cc2)cc1
growth inhibition [1]: 16.1%
growth inhibition [2]: 5.8%
growth inhibition [3]: -13.8%
growth inhibition [4]: 21.3%
growth inhibition [5]: -0.4%
growth inhibition [6]: 4.1%

COc1cc(CCCO)ccc1O
growth inhibition [1]: 0.85%
growth inhibition [2]: 13.8%
growth inhibition [3]: 0.25%
growth inhibition [4]: -48.1%
growth inhibition [5]: 9.1%
growth inhibition [6]: -4.1%

CCOC(=O)/C(=C/O)NC(=O)c1ccccc1
growth inhibition [1]: -10.4%
growth inhibition [2]: 18.8%
growth inhibition [3]: -5.5%
growth inhibition [4]: -18.9%
growth inhibition [5]: -9.95%
growth inhibition [6]: 19.4%

COc1ccc2ccccc2c1
growth inhibition [1]: -21%
growth inhibition [2]: -30%
growth inhibition [3]: -12.2%
growth inhibition [4]: -23.9%
growth inhibition [5]: 1.35%
growth inhibition [6]: -31.6%

CCOC(=O)/C=C1/Nc2cc(F)c(F)cc2NC1=O
growth inhibition [1]: -36.1%
growth inhibition [2]: 14.1%
growth inhibition [3]: 16%
growth inhibition [4]: 13.8%
growth inhibition [5]: 14.6%
growth inhibition [6]: -56%

Clc1ccc(-c2c3nc(c(-c4ccc(Cl)cc4)c4ccc([nH]4)c(-c4ccc(Cl)cc4)c4nc(c(-c5ccc(Cl)cc5)c5ccc2[nH]5)C=C4)C=C3)cc1
growth inhibition [1]: -30.6%
growth inhibition [2]: -17.9%
growth inhibition [3]: -12.4%
growth inhibition [4]: 15.8%
growth inhibition [5]: -14.3%
growth inhibition [6]: -18.9%

CCC(CCN(C)C)(OC(C)=O)c1ccccc1 (stereo unspecified)
growth inhibition [1]: 10.4%
growth inhibition [2]: -0.55%
growth inhibition [3]: -3%
growth inhibition [4]: 11.7%
growth inhibition [5]: 30.9%
growth inhibition [6]: -15.8%

CCNC(=O)Nc1ccccn1
growth inhibition [1]: -8.4%
growth inhibition [2]: -1.55%
growth inhibition [3]: 8.85%
growth inhibition [4]: 0.5%
growth inhibition [5]: -5.05%
growth inhibition [6]: -2.4%

O=C(O)c1ccccc1[N+](=O)[O-]
growth inhibition [1]: -4.1%
growth inhibition [2]: 10.1%
growth inhibition [3]: -9.5%
growth inhibition [4]: 1.3%
growth inhibition [5]: -4.3%
growth inhibition [6]: 10.8%

COc1c2c(cc3c1C(=O)Cc1ccc4c(c1CN(C)CC3)OCO4)OCO2
growth inhibition [1]: 7.15%
growth inhibition [2]: -3.4%
growth inhibition [3]: -1.15%
growth inhibition [4]: 24.4%
growth inhibition [5]: 8.95%
growth inhibition [6]: 7.25%

Cc1cc(C)c(NC(=O)c2c(Cl)c(Cl)c(Cl)c(Cl)c2C(=O)O)c(C)c1
growth inhibition [1]: -4.9%
growth inhibition [2]: -4.45%
growth inhibition [3]: 0.05%
growth inhibition [4]: -51.3%
growth inhibition [5]: 5.5%
growth inhibition [6]: 0.3%

CC(O)C(NC(=O)C(CCCN)NC(=O)C(CC(O)CN=C(N)N)NC(=O)C(N)CCCN=C(N)N)C(=O)NC(CCCN)C(=O)NC(CC(O)CN=C(N)N)C(=O)NC(Cc1ccc(O)cc1)C(=O)O (stereo unspecified) (H-R[X12][Orn]T[Orn][X12]Y-OH; configuration not given here)
growth inhibition [1]: -0.15%
growth inhibition [2]: -19.4%
growth inhibition [3]: -4.1%
growth inhibition [4]: 15.1%
growth inhibition [5]: -15.2%
growth inhibition [6]: 2.45%

c1ccc2c(c1)NC(C1OC3CCCN3C1C1Nc3ccccc3S1)S2 (stereo unspecified)
growth inhibition [1]: -43.2%
growth inhibition [2]: -6%
growth inhibition [3]: -28.6%
growth inhibition [4]: -1.5%
growth inhibition [5]: -14.1%
growth inhibition [6]: -24.4%

Cc1cc(=O)[nH]c(NN2C(Cl)C(=O)C2c2ccc([N+](=O)[O-])cc2)n1 (stereo unspecified)
growth inhibition [1]: 15.8%
growth inhibition [2]: -24.2%
growth inhibition [3]: 12.7%
growth inhibition [4]: 2.7%
growth inhibition [5]: 3.85%
growth inhibition [6]: -18.8%

OC1C2CCC3C2CC(C(O)(c2ccccc2)c2ccccc2)C13 (stereo unspecified)
growth inhibition [1]: -0.2%
growth inhibition [2]: -23.6%
growth inhibition [3]: -8.75%
growth inhibition [4]: -13.2%
growth inhibition [5]: -50%
growth inhibition [6]: -15.4%

O=C(COc1c(Cl)c(Cl)c(Cl)c(Cl)c1Cl)Nc1cccc(Cl)c1
growth inhibition [1]: 18.9%
growth inhibition [2]: 2%
growth inhibition [3]: 5.25%
growth inhibition [4]: 15.2%
growth inhibition [5]: 21.3%
growth inhibition [6]: 22.8%

COc1ccc(N=Cc2ccc(N(CCC#N)S(=O)(=O)c3ccccc3)cc2C)cc1
growth inhibition [1]: -9.4%
growth inhibition [2]: -10.8%
growth inhibition [3]: 5.5%
growth inhibition [4]: 13.4%
growth inhibition [5]: -16.8%
growth inhibition [6]: -10%

OCC(O)COc1ccccc1F (stereo unspecified)
growth inhibition [1]: 11.5%
growth inhibition [2]: -6.35%
growth inhibition [3]: -11.2%
growth inhibition [4]: -13.2%
growth inhibition [5]: -7.5%
growth inhibition [6]: 10.8%

O=C(CCl)NC(=O)NC1=C(Cl)C(=O)c2ccccc2C1=O
growth inhibition [1]: 98% (active)
growth inhibition [2]: 98.6% (active)
growth inhibition [3]: 98.3% (active)
growth inhibition [4]: 97.7% (active)
growth inhibition [5]: 98.3% (active)
growth inhibition [6]: 97.7% (active)

O=C(O)CNCCO
growth inhibition [1]: -0.35%
growth inhibition [2]: 7.75%
growth inhibition [3]: 6.65%
growth inhibition [4]: 0%
growth inhibition [5]: 22.2%
growth inhibition [6]: -0.25%

Source: PubChem BioAssay (NCI)
